Sm TGR inh – qHTS Assay for the Inhibitors of Schistosoma Mansoni Peroxiredoxins; Schistosoma mansoni thioredoxin glutathione reductase (TGR), Q962Y6; 3% of 360,000 active; Potency, µM (titrated, usually from 114 µM), inactives show at the highest dose activity change, negative = inhibition, hits mostly inhibitors; purified TGR, DTNB reduction, TNB absorbance 405 nm; further: nearly all actives have a fitted effect of over 60% in size
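First, TGR (20 nM dispensed) and NADPH were mixed with compound. Second, a 15 min room-temperature incubation followed. Third, further NADPH and then DTNB were added to start the reaction. Finally, TNB absorbance was monitored kinetically.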
AmpC inh detg – qHTS Inhibitors of AmpC Beta-Lactamase (assay with detergent) | AmpC hydrolysis of nitrocefin, absorbance 480 nm, 0.01% Triton | Potency, µM (top dose mostly 114 µM), without a hit: at the top dose activity change, negative = inhibition, actives largely listed as inhibitors | 0.041% of 370,000 active | AID 485294, 2010;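 further: 0% = no-compound wells and -100% = no-enzyme wells; nearly all actives have a fitted effect of over 25% in size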
Target sequence (P00811 whole entry, looked up): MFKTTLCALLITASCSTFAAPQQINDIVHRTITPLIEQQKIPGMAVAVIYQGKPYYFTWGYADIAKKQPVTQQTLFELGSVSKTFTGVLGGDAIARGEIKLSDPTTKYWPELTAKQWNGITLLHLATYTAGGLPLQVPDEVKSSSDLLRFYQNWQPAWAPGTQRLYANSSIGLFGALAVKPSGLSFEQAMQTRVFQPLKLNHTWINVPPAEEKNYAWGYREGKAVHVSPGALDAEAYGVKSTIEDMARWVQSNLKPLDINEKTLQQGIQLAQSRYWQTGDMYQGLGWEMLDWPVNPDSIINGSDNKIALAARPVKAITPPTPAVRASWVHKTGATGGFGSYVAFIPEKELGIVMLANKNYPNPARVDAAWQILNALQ
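AmpC (5.3 nM in the dispensed reagent) in 20 mM phosphate pH 7.0 with 0.01% (detergent screen) or 0.0001% Triton X-100 was preincubated with compounds for 15 min at room temperature. Nitrocefin was then added from an 800 uM solution, and hydrolysis was followed at 480 nm.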
RE007 growth inh – qHTS Assay for Inhibitors of the HIV-1 protein Vpr; S. pombe RE007 Vpr strain, BacTiter-Glo ATP luminescence, 24 h; Potency, µM (doses to about 92.2 µM), without a hit: at the highest dose activity change, negative = less growth, actives largely listed as inhibitors; 0.21% of 360,000 active; AID 651644, 2012; active means well fitted falling curve with a large enough effect; inconclusive means small, poorly fitted or top-dose-only effect; inactive means no such curve, though single readings can be large or run the other way; further: nearly all actives have a fitted effect of over 50% in size
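Fission yeast RE007 carrying one integrated HIV-1 vpr copy, seeded at OD 0.01 in PMG+AL medium with 23 nL pinned compound. Grown 24 h at 30 degrees; viability read by BacTiter-Glo luminescence after 5 min.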
AMA1 RON2 block – qHTS for Inhibitors of AMA1-RON; Towards Development of Antimalarial Drug Lead: Primary Screen; AlphaScreen AMA1-biotinylated RON2 peptide binding; Potency, µM (top dose mostly 58.2 µM), for the others: top-dose activity change, negative = inhibition, usual class: inhibitors; Plasmodium falciparum AMA1 (3D7) - RON2 peptide interaction; 0.2% of 360,000 active;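 further: 0% = vehicle wells and -100% = peptide control; nearly all actives have a fitted effect of over 45% in size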
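AMA1 (3D7) with his tag at 25 nM final met compounds first, then biotinylated RON2 peptide at 25 nM; detection used donor plus acceptor beads, 10 µg/mL apiece, read by AlphaScreen after 30 min at room temperature.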
AmpC no deterg – qHTS Inhibitors of AmpC Beta-Lactamase (assay without detergent); AmpC nitrocefin hydrolysis, absorbance 480 nm, 0.0001% Triton; Potency, µM (top dose mostly 57.1 µM), without a hit: top-dose activity change, negative = inhibition, actives largely listed as inhibitors; AID 485341, 2010; 0.52% of 330,000 active;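 further: plate controls were no compound for no effect and no enzyme for full effect; nearly all actives have a fitted effect of over 20% in size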
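AmpC (5.3 nM in the dispensed reagent) in 20 mM phosphate pH 7.0 with 0.01% (detergent screen) or 0.0001% Triton X-100 was preincubated with compounds for 15 min at room temperature. Nitrocefin was then added from an 800 uM solution, and hydrolysis was followed at 480 nm.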
Numbers without * were called inactive; ? = inconclusive; / = no result given; [ ] = another dose, or the depositor's remark. In the library only some 3.2% were active in any assay of this set; here they are far more common. Unless noted, the call rests on the fitted dose curve; in most records, active means well fitted curve in the direction sought with a large enough effect; inconclusive means small, poorly fitted or top-dose-only effect, or another doubt; inactive means no such curve, though single readings can be large; an effect the other way counts as inactive or inconclusive. Unless noted, on the % scale 0 is the no-effect control and ±100 the full control effect; potency means the concentration at half of the fitted maximal effect.

SMILES | Sm TGR inh | AmpC inh detg | RE007 growth inh | AMA1 RON2 block | AmpC no deterg
Oc1cccc(C=Nc2cccc3ccccc23)c1O | 7.94µM* | -10.3% | -17.5% | ? | -53.1%
COCCN1CCn2c(nc3cc(NC(C)=O)ccc32)C1 | 14.1µM* | -1.6% | -13.9% | -0.5% | 32.8%
O=c1cc2nc(-c3ccccc3)nc(SCc3cccc(Br)c3)n2[nH]1 | 4.5% | 0.1% | / | / | /
COc1cc(C2Nc3ccccc3-c3nnc(SCc4ccc(C)cc4)nc3O2)cc(OC)c1O (stereo unspecified) | -28.6% | -7.2% | / | / | /
CC1(OC(=O)C2CCCC2)C(=O)C=C2C=C(c3ccsc3)N(Cc3ccccc3)C=C2C1=O (stereo unspecified) | 1.4% | 0.8% | -2.8% | -14.1% | 49.1%
CCOC(=O)c1cc(OC(=O)c2ccccc2C)n(-c2ccccc2)n1 | 4.8% | 15.1% | / | / | /
COc1cc(CNc2ccccc2Oc2cc(=O)n(C)c(=O)n2C)cc(OC)c1OC | 6.2% | 0.2% | -9.4% | 11.8% | 117.3%
CC1CN(CN2C(=O)c3ccccc3C2=O)CC(C)O1 (stereo unspecified) | 16.8% | 9.7% | 1.3% | -4.8% | 5.62µM*
O=C1C(SCCO)=C(SCCO)C(=O)c2ccccc21 | 0.501µM* | ? | -16.5% | -18.4% | -26.1%
Cc1ccccc1CCNC(=O)c1ccc2c(c1)nc1n2CCC(C)C1 (stereo unspecified) | 0.0% | 25.6% | / | / | /
COc1ccc(-c2cc3nc(C)c(CCC(=O)N4CCN(c5ccccc5F)CC4)c(C)n3n2)c(OC)c1 | -0.9% | -7.2% | / | / | /
O=S(=O)(c1cccnc1)N1CCn2cccc2C1c1ccccc1F (stereo unspecified) | 31.6µM* | ? | 1.1% | -0.8% | -21.3%
COc1cccc(C2CC(=O)Nc3c2ccc(C)c3C)c1OC (stereo unspecified) | -0.3% | 13.5% | / | / | /
CC(C)Sc1nnc(-c2ccc(S(=O)(=O)N3CCOCC3)cc2)n1C | 50.1µM* | 4.0% | 2.6% | 6.8% | 9.5%
CCOc1ccc(NCC(=O)N/N=C/C=C/c2ccccc2)cc1 | -4.0% | -4.3% | -11.7% | 26.4% | -50.4%
Cc1ccc(N2C(=O)CC(Sc3ccccc3C(=O)O)C2=O)cc1 (stereo unspecified) | 12.6µM* | -14.2% | 10µM* | 6.6% | -10.4%
Cc1ccc(NC(=O)c2sc3ncnc(N(C)C4CCCCC4)c3c2C)cc1 | -0.7% | 13.5% | / | / | /
COc1ccccc1CCNC(=O)C(=O)NCC(c1ccco1)S(=O)(=O)c1ccc(C)cc1 (stereo unspecified) | 14.1µM* | -0.1% | / | / | /
COc1ccc(-c2nc3sc(CCNC(=O)Cc4ccc(F)cc4)c(C)n3n2)cc1 | 8.2% | 2.5% | / | / | /
Fc1ccc(N2CCN(C3=Nc4cccc5cccc3c45)CC2)cc1 | -14.5% | ? | 0.6% | 22.4µM* | -27.3%[11.4 µM]
O=C1NC(=S)N(c2ccccc2F)C(=O)/C1=C\c1cccs1 | 7.94µM* | -2.2% | 27.2% | -9.1% | -15.1%
COc1ccccc1N(C)C(=O)Cn1c(=O)oc2cc(S(=O)(=O)N3CCCC3)ccc21 | 4.3% | 3.5% | / | / | /
CCN1C=C(Cc2ccccc2C)C2=C(C1)C(c1ccccc1C)C(C#N)=C(N)O2 (stereo unspecified) | 44.7µM* | 3.1% | 4.4% | -19.6% | 17.9%
COc1ccc(NC(=O)c2nnn(Cc3nc(-c4cc(OC)c(OC)c(OC)c4)oc3C)c2C)cc1Cl | -1.0% | 1.5% | / | / | /
CCOc1ccc(Cl)cc1C(c1c(C)[nH][nH]c1=O)c1c(C)[nH][nH]c1=O | ? | -0.2% | 18.2% | -1.2% | -36.9%
SMILES | Sm TGR inh | AmpC inh detg | RE007 growth inh | AMA1 RON2 block | AmpC no deterg
Cc1ccccc1CS(=O)(=O)Cc1ccc(C(=O)NCc2ccccn2)o1 | 12.6µM* | -0.2% | -7.0% | 97.9% | -1.7%
O=c1cc(OCc2ccccc2)cc[nH]1 | -3.6% | ? | -8.5% | 1.12µM* | -8.3%
Cc1cccc(N2CCN(C(=O)CCn3c(=O)c4cccn4c4cccnc43)CC2)c1C | -3.2% | -1.8% | / | / | /
Cc1cccc(C)c1Nc1c(-c2ccc(O)cc2)nc2sccn12 | -33.0% | 8.5% | / | / | /
CCCCN(Cc1cc2cc(C)ccc2[nH]c1=O)C(=O)c1cccc(Cl)c1 | 3.3% | 13.2% | / | / | /
O=C1NC(=O)C(=Cc2cc3c(cc2[N+](=O)[O-])OCO3)C(=O)N1 | ? | 50.1µM* | -4.8% | -11.3% | ?
CC(C)Cc1nnc(NS(=O)(=O)c2ccc([N+](=O)[O-])cc2)s1 | ? | ? | 1.3% | -7.7% | -14.5%
CCOC(=O)N1CCN(Cc2nc3cc(NC(=O)CC(C)C)ccc3n2C(C)C)CC1 | 1.7% | -0.7% | / | / | /
Cc1cc(F)ccc1NC(=O)c1c(C)oc2c1C1=NCCN1C=N2 | -3.1% | 16.3% | / | / | /
O=C(NCc1ccc(F)cc1)c1ccc(CSc2nc3ccncc3n2Cc2ccc(F)cc2)cc1 | -4.2% | 19.0% | / | / | /
CCN(CC)C(=O)CSc1nnc(-c2ccc(S(=O)(=O)N3CCOCC3)cc2)n1C | 1.9% | -3.3% | 1.8% | -5.3% | 1.5%
Cc1cccc(OCC(=O)Nc2ccccc2OCc2cc(=O)n3ccccc3n2)c1 | 6.8% | 21.6% | / | / | /
CCN1CCOC(=O)C1CC(=O)Nc1cc(Cl)ccc1C (stereo unspecified) | 7.94µM* | -2.4% | / | / | /
Cc1cc(NCc2ccncc2)ccc1Br | -6.0% | -2.0% | -8.3% | 25.1µM* | -14.6%
O=S(=O)(c1ccc(Cl)cc1)c1nnn2c1nc(N1CCCCC1)c1sccc12 | -6.9% | -3.5% | / | / | /
CC(=O)N1CCN(CCN=CC2=C(O)CC(c3cccs3)CC2=O)CC1 (stereo unspecified) | 44.7µM* | -6.9% | 1.2% | 7.9% | -20.8%
CCOc1ccc(N=C/C=C/c2ccccc2)c(O)c1 | 39.8µM* | ? | -29.8% | 2.6% | -23.4%
Cc1cccc(-n2nnc(-c3nc(-c4cccs4)no3)c2N)c1C | -0.6% | 3.9% | / | / | /
Cc1ccc(-n2c(CCC(=O)O)ccc2-c2cccs2)cc1C | 10µM* | 9.8% | -24.0% | -3.9% | -43.4%
CC1(C)CC(=O)C(CC2=C(O)CC(C)(C)CC2=O)=C(O)C1 | 2.82µM* | -4.5% | -16.6% | 5.7% | -11.3%
Cc1cc(C(=O)Nc2c(C)n(C)n(-c3ccccc3)c2=O)c(C)o1 | -4.7% | 2.6% | 21.8% | 1.4% | 0.159µM*

Assay outcomes: PubChem BioAssay, National Center for Advancing Translational Sciences (NCATS)
